Compound activity (PubChem BioAssay)
VACV mCherry inh = qHTS for Stage-Specific Inhibitors of Vaccinia Orthopoxvirus: mCherry Reporter Primary qHTS | 310,000 tested, 0.63% active | Vaccinia virus mCherry reporter infection, fluorescence | Potency, µM (titrated, usually from 36.5 µM), actives largely listed as inhibitors; calls by dose curve; tested in A549 cells; also: nearly all actives have a fitted effect of over 35% in size
Pf growth 96h = Primary qHTS for delayed death inhibitors of the malarial parasite plastid, 96 hour incubation; P. falciparum luciferase reporter growth, 96 h; Potency, µM (titrated, usually from 28.7 µM), usual class: inhibitors; 320,000 tested, 6.9% active
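Two-generation exposure (96 h) targets delayed-death phenotype. Reporter parasites carrying integrated firefly luciferase, in red cells at 2% hematocrit and 0.05% parasitemia final, kept at 37 C, 5% CO2; luminescence loss indicates inhibition.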
NS1 inh = qHTS Assay for Inhibitors of Influenza NS1 Protein Function | 270,000 tested, 0.4% active | AID 2326, 2010 | Potency, µM (doses to about 46.1 µM); calls by dose curve; also: actives are rising curves; nearly all actives have a fitted effect of over 50% in size
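In this qHTS, NS1 from influenza A is expressed in budding yeast, where it slows growth. Cells are switched from glucose to 2% galactose medium (pH 6.0, -URA), treated with compound, and growth recovery is read at OD600.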
VACV Venus inh = qHTS for Stage-Specific Inhibitors of Vaccinia Orthopoxvirus: Venus Reporter Primary qHTS | Vaccinia virus Venus reporter expression, fluorescence | Potency, µM (doses to about 36.5 µM), most hits filed as inhibitors | 330,000 tested, 0.46% active; calls by dose curve; tested in A549 cells; also: nearly all actives have a fitted effect of over 30% in size
HCV inh = qHTS Assay for Inhibitors of Hepatitis C Virus (HCV); Huh7.5.1 HCVcc-Cre infection, luciferase reporter, 44 h; Potency, µM (top dose mostly 41.8 µM), hits mostly inhibitors; 340,000 tested, 3.4% active
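Luciferase read-out (15 sec integration) after a 15 min room-temperature substrate step quantifies HCVcc-Cre infection. Cells, 1,000 per well, had compound added 4 h post-plating, then virus at ~0.5 moi, and were cultured 44 h.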
Pf growth 48h = Primary qHTS for delayed death inhibitors of the malarial parasite plastid, 48 hour incubation; Potency, µM (series often up to 28.7 µM), hits mostly inhibitors; P. falciparum luciferase growth in erythrocytes, 48 h; 310,000 tested, 5.9% active
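A one-generation exposure of luciferase-tagged malaria parasites in RPMI 1640/Albumax erythrocyte culture, 37 C and 5% CO2. Inhibition is inferred from decreased luminescence after adding detection reagent.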
Numbers stand for hits; i = inactive; ? = inconclusive; nt = no result shown. This is a sample that favours compounds with a hit; in the whole collection about 11% have one here. Unless noted, calls follow the shape of the dose curve; as a rule, active = well fitted inhibition curve with a large enough effect; inconclusive = small, poorly fitted or top-dose-only effect, or another doubt; inactive = no such curve, though single readings can be large or run the other way.

SMILES	VACV mCherry inh	Pf growth 96h	NS1 inh	VACV Venus inh	HCV inh	Pf growth 48h
CC1Cc2cc(S(=O)(=O)NCCc3ccccc3)ccc2N1C(=O)C1CCC1 (configuration not stated)	i	nt	nt	i	nt	nt
COc1ccc(OC)c(NC(=O)CSc2nnc(CNC(=O)c3ccco3)o2)c1	i	2.6µM	i	i	i	nt
O=C(NCc1cccc(Cl)c1)C1CCC(=O)N(CC2CCCCC2)C1 (configuration not stated)	i	14.7µM	i	i	i	i
O=C(/C=C/c1ccco1)Nc1ccc(Cl)c(S(=O)(=O)N2CCOCC2)c1	nt	i	i	nt	10µM	?
CC(C)=CC(=O)Nc1cccc(S(=O)(=O)NC2=NCCCCC2)c1	nt	nt	nt	nt	i	nt
COc1cccc(-c2nc(NC(C)C)c3ccccc3n2)c1O	nt	?	i	nt	?	?
CC1CCCCN1c1nc(-c2ccc(C(C)(C)C)cc2)nc2ccccc12 (configuration not stated)	i	nt	nt	i	nt	nt
CCO[C@H]1OC(C(=O)NCc2nc3ccccc3[nH]2)=C[C@@H](C)[C@@H]1CCCO	i	i	i	i	?	i
CN(C)C1=NC[C@H](Cc2ccccc2)N1CCC1CCCC1	i	?	nt	i	?	10.4µM
NS(=O)(=O)c1ccc(CCNC(=O)Cc2c[nH]c3ccccc23)cc1	i	i	i	i	i	i
O=C(/C=C/c1ccccc1)NC(=O)c1ccccc1O	nt	1.65µM	i	nt	i	1.31µM
CN(C)c1cccc(NC(=O)C2(C)CC2(Cl)Cl)c1 (configuration not stated)	i	i	i	i	i	i
Cn1c(NCCO)nc2c1c(=O)n(Cc1ccc(F)cc1)c(=O)n2C	i	i	i	i	i	nt
COc1cc(N=Nc2ccccc2C(=O)O)ccc1O	i	?	i	i	i	?
O=C(NC1CCS(=O)(=O)C1)c1ccc(Br)o1 (configuration not stated)	i	i	i	i	i	i
Cc1sc2ncnc(N3CCC(C(=O)Nc4ccc(C#N)cc4)CC3)c2c1C	i	?	nt	i	i	?
CCCSc1ccc([C@@H]2[C@H]3C(=O)N(CC)C(=O)[C@H]3[C@]3(C(=O)OC)CCCCN23)cc1OC	i	12µM	nt	i	?	10µM
CC(C)c1ccccc1NC(=S)NC1CCN(Cc2ccccc2)CC1	i	?	i	i	?	i
Cc1oc2c(C)c3oc(=O)c(CCC(=O)N[C@@H](CC(C)C)C(=O)O)c(C)c3cc2c1C	nt	i	i	nt	i	i
CCN(CC)S(=O)(=O)c1ccc(C(C)NCC(=O)Nc2ccccc2C(=O)NC2CC2)cc1 (configuration not stated)	i	?	nt	i	?	10µM
COc1ccc(CCC(=O)N2CCN(c3ccc([N+](=O)[O-])cc3)CC2)cc1OC	i	?	i	i	31.6µM	i
O=C(CNC1=NCCC1)c1ccc(Cl)cc1	i	11.7µM	i	i	i	?
COc1c(C)c2c(c(O)c1CC=C(C)CCC(=O)OCCN1CCOCC1)C(=O)OC2	nt	i	nt	nt	nt	9.5µM
Cc1ccsc1C1Nc2ccc3ncccc3c2C2=C1C(=O)CC(C)(C)C2 (configuration not stated)	?	1.2µM	i	?	i	1.7µM
Cc1ccc(Sc2ccc(NC(=O)CCl)cc2)c(C)c1	nt	?	nt	nt	?	8.3µM
SMILES	VACV mCherry inh	Pf growth 96h	NS1 inh	VACV Venus inh	HCV inh	Pf growth 48h
CCOc1ccc(CNC(=O)CCCn2c(=O)c3cccn3c3cccnc32)cc1	i	nt	nt	i	nt	nt
CCOC(=O)CSc1nnc2n1C(C)(C)Cc1ccccc1-2	nt	?	i	nt	i	i
CC(C)c1ccc2[nH]c(O)c(N=NC(=O)c3ccc(CSc4nncn4C)cc3)c2c1	?	5.22µM	i	?	i	i
Cc1cccc(OCCNC(=S)NC(=O)c2cncc(Br)c2)c1	i	?	i	i	i	i
COc1ccc(S(=O)(=O)NCCN2CCOCC2)cc1Br	nt	10µM	i	nt	i	i
Cc1nc2c(C(=O)N3CCCC3)c[nH]n2c(=O)c1Cc1ccc(F)cc1Cl	nt	nt	i	nt	nt	nt
CCn1c2ccccc2c2cnc(N=CN(C)C)c(C#N)c21	nt	?	i	i	13µM	?
S=C(NCc1ccc(Cl)cc1)NC1CCN(Cc2ccccc2)CC1	i	i	i	?	3.98µM	i
CC(=O)N1CN(C2CC(C)(C)NC(C)(C)C2)Cc2c1sc1c2CCCC1	i	11.7µM	i	i	?	11.7µM
O=C(NC(Cc1c[nH]c2ccccc12)C(=O)O)/C(=C\c1ccccc1)NC(=O)c1ccccc1 (configuration not stated)	i	10µM	i	i	i	i
CCOC(=O)N1CCN(c2c(NCc3cccs3)c(=O)c2=O)CC1	i	11.7µM	i	i	?	nt
CCOC(=O)c1ccc(NC(=O)Cn2cnc(S(=O)(=O)N3CCCC3)c2)cc1	i	?	i	i	i	i
Cn1c(NCC(O)c2ccccc2)nc2c1c(=O)n(Cc1ccc(Cl)cc1)c(=O)n2C (configuration not stated)	nt	i	i	?	?	?
CC(C(=O)N1CCc2ccccc21)N1CCN(S(=O)(=O)c2cccc(C(F)(F)F)c2)CC1 (configuration not stated)	nt	13µM	nt	nt	i	12µM
CCCOc1ccc(CSC(CC(=O)O)C(=O)O)cc1 (configuration not stated)	i	?	i	i	i	?
Cc1ccc(CNC(=O)CCCCCn2c(=O)c3sccc3n(CC(=O)Nc3c(C)cc(C)cc3C)c2=O)cc1	i	nt	nt	i	nt	nt
Nc1ccc2c(c1)COc1ccccc1O2	i	i	i	i	nt	i
O=C(CCc1nc2ccccc2c(=O)[nH]1)N1CCN(c2ccccc2Cl)CC1	nt	nt	nt	nt	11.2µM	nt
COc1ccc2c(c1OC)C(=O)N1N=C(c3ccc(-c4ccccc4)cc3)CC21 (configuration not stated)	nt	?	nt	nt	i	?
COc1ccc(NC(=O)CCN2CC(C)OC(C)C2)c(OC)c1 (configuration not stated)	i	i	i	i	i	?
O=c1[nH]c(Cc2ccccc2Cl)nc2ccccc12	i	9.28µM	nt	i	i	i
COc1cc(C)cc2oc(=O)c(CC(=O)NCc3cccc(Cl)c3)c(C)c12	i	nt	nt	i	nt	nt
CCc1ccc2[nH]c(=O)c(CN(Cc3ccc4c(c3)OCO4)Cc3nnnn3C3CCCC3)cc2c1	?	i	?	?	?	?
CC(C)CCN(C(=O)CCSc1ccc(F)cc1)c1c(N)n(Cc2ccccc2)c(=O)[nH]c1=O	?	?	nt	?	i	9.3µM
O=C(Nc1ccc(F)cc1)Nc1ccc2c(c1)CCC2	i	i	i	i	i	i
CCN1C(=O)[C@H]2[C@@H](c3ccc(-c4cc(C(C)=O)cs4)cc3)N[C@@](Cc3ccccc3)(C(=O)OC)[C@H]2C1=O	i	nt	nt	i	i	nt
O=c1[nH]c(N2CCN(Cc3ccccc3)CC2)nc2c1CCC2	i	i	i	i	i	i
